Source: PubChem (National Center for Advancing Translational Sciences (NCATS))
Most compounds without a hit are left out; they make up all but 19% or so of the library.
TDP1 cell CPT: DT40-hTDP1 cell growth loss with CPT | 420,000 tested, 12% active | chicken DT40 Tdp1-/-;hTDP1 cells + 20 nM CPT, ATP luminescence, 48 h | AID 686979 | Potency, µM (top dose mostly 46.2 µM), for inactives: at the highest dose activity change, negative = growth inhibition, usual class: inhibitors; further: potency means the concentration at half of the fitted maximal effect; on the % scale 0 is the no-effect control and ±100 the full control effect; nearly all actives have a fitted effect of over 55% in size
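Cell growth measured by CellTiter-Glo luminescence after a minimum 48 h, 37 C compound exposure with 20 nM CPT in Tdp1-knockout DT40 cells stably expressing hTDP1, seeded 400/well; qHTS titration format.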
IL-1B inflam inh: inflammasome signaling inhibition, IL-1 beta readout. THP-1 LPS/ATP IL-1B secretion, AlphaLISA, 16 h; active compounds read low. activity change, % at 57.5 µM. 360,000 tested, 4.7% active. AID 743279; in the data active means activity change below about -50%; inconclusive means mostly about -30% to -49%; further: on the % scale 0 is the no-effect control and ±100 the full control effect
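Secreted IL-1B measured by AlphaLISA bead assay after 16 h compound exposure of THP-1 cells; compounds (final up to 57.5 uM) added 1 h before LPS (250 ng/mL) and ATP (1.25 mM) stimulation; lower signal means less secretion.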
HepG2 viability: kills HepG2 cells in TGF-b inhibitor counter-screen. HepG2 CAGA-GFP viability, ATP luminescence, 18 h. Potency, µM (top dose mostly 46.1 µM), for the others: at the top dose activity change, negative = cytotoxicity, usual class: cytotoxic. 410,000 tested, 0.76% active. AID 588856; further: potency means the concentration at half of the fitted maximal effect
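HepG2 CAGA-GFP cells (1000/well, DMEM with 1% FBS) received compound, then TGF-beta at 500 pg/mL final, and were incubated 18 hours at 37 degrees C. Viability was read by CellTiter-Glo luminescence. Media-only wells were set as complete cell-killing and DMSO as no toxicity.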
TGFb inhibitor: inhibitors of TGF-b signaling. Potency, µM (series often up to 46.1 µM), for the others: top-dose activity, negative = inhibition, usual class: inhibitors. AID 588855. HepG2 CAGA-GFP TGF-b/SMAD3 reporter, GFP fluorescence, 18 h; TGF-beta stimulated, 500 pg/mL final. 410,000 tested, 1.2% active; further: potency means the concentration at half of the fitted maximal effect; on the % scale 0 is the no-effect control and ±100 the full control effect; nearly all actives have a fitted effect of over 65% in size
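HEPG2 CAGA-GFP cells (1000/well, DMEM with 1% FBS) were pre-incubated 2 h at 37 degrees C, given compound by pin tool, then stimulated with TGF-beta at 500 pg/mL final for 18 h before per-cell GFP fluorescence imaging.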
ASM inhibitor: human S-ASM enzyme inhibition. P17405. placental ASM, HMU-PC fluorogenic substrate, 60 min. Potency, µM (series often up to 57.5 µM), for the others: at the top dose activity change, negative = inhibition, actives largely listed as inhibitors. 340,000 tested, 0.006% active. AID 504937; further: potency means the concentration at half of the fitted maximal effect
Target sequence (P17405 47-631 limits assumed): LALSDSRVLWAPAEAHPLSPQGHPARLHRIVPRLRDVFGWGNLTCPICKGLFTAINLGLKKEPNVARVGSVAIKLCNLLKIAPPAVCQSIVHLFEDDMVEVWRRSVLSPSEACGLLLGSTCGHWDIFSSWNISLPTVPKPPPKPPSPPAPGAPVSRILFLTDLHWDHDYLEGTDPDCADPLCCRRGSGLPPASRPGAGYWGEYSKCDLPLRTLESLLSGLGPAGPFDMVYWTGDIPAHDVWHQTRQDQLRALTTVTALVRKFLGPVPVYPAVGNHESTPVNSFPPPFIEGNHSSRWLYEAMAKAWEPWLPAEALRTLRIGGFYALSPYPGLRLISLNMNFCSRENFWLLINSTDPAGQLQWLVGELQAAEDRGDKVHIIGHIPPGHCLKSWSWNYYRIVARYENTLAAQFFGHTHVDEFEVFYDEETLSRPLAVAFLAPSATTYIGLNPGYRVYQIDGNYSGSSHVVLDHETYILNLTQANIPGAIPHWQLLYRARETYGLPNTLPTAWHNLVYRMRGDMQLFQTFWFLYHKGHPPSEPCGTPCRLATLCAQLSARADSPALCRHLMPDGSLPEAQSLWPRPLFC
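HMU-PC0 cleavage (9 uM final) by human placental ASM, 60 min at 37 °C following 10 min compound exposure at RT; stopped at pH 10, fluorescence Ex 386/Em 447 nm.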
DT40 TDP1 no CPT: qHTS for Inhibitors of human tyrosyl-DNA phosphodiesterase 1 (TDP1): qHTS in cells in absence of CPT; 420,000 tested, 15% active; DT40 Tdp1-/- hTDP1 cells, no CPT, ATP luminescence, 48 h; AID 686978, 2013; Potency, µM (highest dose often 46.2 µM), for inactives: at the highest dose activity change, negative = growth inhibition, most hits filed as inhibitors; further: potency means the concentration at half of the fitted maximal effect; on the % scale 0 is the no-effect control and ±100 the full control effect; nearly all actives have a fitted effect of over 55% in size
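No-CPT arm: Tdp1-/-;hTDP1 DT40 cells (400/well) plus compounds, incubated ≥48 hr at 37 °C. Readout CellTiter-Glo luminescence.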
* hit, by the source's call; ! = a repeat was not active. Unless noted, the call rests on the fitted dose curve; in most records, active means well fitted curve in the direction sought with a large enough effect; inconclusive means small, poorly fitted or top-dose-only effect, or another doubt; inactive means no such curve, though single readings can be large; an effect the other way counts as inactive or inconclusive.

What do the screens show for `CCC1CN(C(=O)N2CCC(C(=O)NCCc3ccc(OC)cc3OC)CC2)c2cc(C)ccc2O1` (centres undefined)?
TDP1 cell CPT: 21µM*; HepG2 viability: -22%; TGFb inhibitor: inconclusive; DT40 TDP1 no CPT: 16µM*

What do the screens show for `CCN(CC)CCNC(=O)c1ccc2c(c1)N(Cc1ccccc1)C(=O)c1ccccc1S2=O` (centres undefined)?
TDP1 cell CPT: inconclusive; HepG2 viability: -21%; TGFb inhibitor: -2%; DT40 TDP1 no CPT: inconclusive

Results for COCC(=O)N(CCN(C)C)Cc1cc2cc3c(cc2nc1Cl)OCO3 ?
TDP1 cell CPT: 0%; IL-1B inflam inh: 0; HepG2 viability: -2%; TGFb inhibitor: 5%; ASM inhibitor: -3%; DT40 TDP1 no CPT: 14%

What do the screens show for `CCN(c1ccccc1)S(=O)(=O)c1ccc(OC)c(NC(=O)C2CC(=O)N(Cc3ccccc3)C2)c1` (centres undefined)?
TDP1 cell CPT: inconclusive; IL-1B inflam inh: -54*; HepG2 viability: -11%; TGFb inhibitor: -20%; ASM inhibitor: -1%; DT40 TDP1 no CPT: inconclusive

Results for CCCCN(C(=O)CC1CCCC1)c1c(N)n(CCCC)c(=O)[nH]c1=O ?
TDP1 cell CPT: -9%; IL-1B inflam inh: -7; HepG2 viability: 15%; TGFb inhibitor: 35%; ASM inhibitor: 2%; DT40 TDP1 no CPT: -19%

Results for CC(C)(C)c1ccc(C(=O)Nc2ccc(NC(=O)c3ccc(Cl)c(Cl)c3)cc2)cc1 ?
TDP1 cell CPT: 12µM*; HepG2 viability: -4%; TGFb inhibitor: -23%; DT40 TDP1 no CPT: 15µM*

What do the screens show for `O=C(NCCN1CCC(n2c(=O)[nH]c3ccccc32)CC1)c1ccc(Cl)cc1Cl`?
TDP1 cell CPT: inconclusive; IL-1B inflam inh: 0; DT40 TDP1 no CPT: inconclusive

What do the screens show for `CC(C)CNc1ncnc2oc(-c3ccco3)c(-c3ccco3)c12`?
TDP1 cell CPT: inconclusive; HepG2 viability: -28%; TGFb inhibitor: inconclusive; DT40 TDP1 no CPT: inconclusive

How did COc1cc2oc(=O)cc(CN3CCN(c4ccccc4F)CC3)c2cc1Cl do in these assays?
TDP1 cell CPT: inconclusive; IL-1B inflam inh: 14; HepG2 viability: -34%; TGFb inhibitor: inconclusive; DT40 TDP1 no CPT: inconclusive

Results for COC(=O)c1cccc(NC(=O)c2nn(C)c(=O)c3ccccc23)c1 ?
TDP1 cell CPT: 23µM*; IL-1B inflam inh: 31; HepG2 viability: -6%; TGFb inhibitor: -3%; ASM inhibitor: -15%; DT40 TDP1 no CPT: 8.2µM*

How did Cc1ccc(NC(=O)Cn2c(=O)c3cc(Cl)ccc3n3nncc23)cc1 do in these assays?
TDP1 cell CPT: -2%; HepG2 viability: 0%; TGFb inhibitor: -19%; DT40 TDP1 no CPT: -26%

What do the screens show for `Clc1ccc(OCCNCCc2ccccc2)cc1`?
TDP1 cell CPT: inconclusive; IL-1B inflam inh: -53*; HepG2 viability: -53%; TGFb inhibitor: inconclusive; ASM inhibitor: 7%; DT40 TDP1 no CPT: inconclusive

Results for COc1ccccc1-n1c(-c2ccccc2)c[n+]2c1CCc1ccccc1-2 ?
TDP1 cell CPT: 0.33µM*; IL-1B inflam inh: -99*!; HepG2 viability: -21%; TGFb inhibitor: 13µM*; ASM inhibitor: 2%; DT40 TDP1 no CPT: 0.013µM*

Results for Cc1nc2c(C(=O)NCCC(C)C)cnn2c(C)c1Cc1c(F)cccc1Cl ?
TDP1 cell CPT: 21µM*; HepG2 viability: -24%; TGFb inhibitor: -13%; DT40 TDP1 no CPT: 23µM*

How did O=c1cc(-c2ccccc2)c2ccc(O)cc2o1 do in these assays?
TDP1 cell CPT: -16%; IL-1B inflam inh: -60*; HepG2 viability: -7%; TGFb inhibitor: -2%; ASM inhibitor: 151%; DT40 TDP1 no CPT: inconclusive

Results for Nc1ccc2nc(SCC(=O)Nc3ccc(N4CCOCC4)c(Cl)c3)sc2c1 ?
TDP1 cell CPT: inconclusive; IL-1B inflam inh: -28; HepG2 viability: 12%; TGFb inhibitor: -9%; ASM inhibitor: 0%; DT40 TDP1 no CPT: 23µM*

How did CCOc1cc(/C=N/NC(=O)Cc2ccc(C(F)(F)F)cc2[N+](=O)[O-])c(Br)cc1OC do in these assays?
TDP1 cell CPT: inconclusive; IL-1B inflam inh: 5; HepG2 viability: -10%; TGFb inhibitor: -9%; ASM inhibitor: 2%; DT40 TDP1 no CPT: inconclusive

Results for Fc1ccc(-c2nc3ccccn3c2NCc2ccc3c(c2)OCO3)cc1 ?
TDP1 cell CPT: inconclusive; IL-1B inflam inh: -14; HepG2 viability: -15%; TGFb inhibitor: -16%; ASM inhibitor: 223%; DT40 TDP1 no CPT: inconclusive

How did CCC(=NCCc1c(C)[nH]c2ccc(C)cc12)C1=C(O)CC(c2ccccc2)CC1=O (centres undefined) do in these assays?
TDP1 cell CPT: 0.58µM*; IL-1B inflam inh: 2; HepG2 viability: -15%; TGFb inhibitor: inconclusive; ASM inhibitor: inconclusive; DT40 TDP1 no CPT: 0.82µM*

How did COc1ccc(CNCC(O)(c2ccc(Cl)cc2)c2ccc(Cl)cc2)cc1OC do in these assays?
TDP1 cell CPT: 15µM*; IL-1B inflam inh: inconclusive; HepG2 viability: 22µM*; TGFb inhibitor: inconclusive; ASM inhibitor: -7%; DT40 TDP1 no CPT: 6.5µM*

Results for CCCn1c(SCc2nc(-c3ccccc3OCC)no2)nnc1-c1ccc(Cl)cc1 ?
TDP1 cell CPT: inconclusive; HepG2 viability: -15%; TGFb inhibitor: inconclusive; DT40 TDP1 no CPT: 18µM*

What do the screens show for `CCN1C(=O)/C(=C/c2ccc(N3CCCC3)cc2)NC1=S`?
TDP1 cell CPT: 23µM*; IL-1B inflam inh: -67*; HepG2 viability: -24%; TGFb inhibitor: 143%; ASM inhibitor: -22%; DT40 TDP1 no CPT: 23µM*

Results for COc1cc(C(=O)NCCSc2c(C)[nH]c3ccccc23)cc(OC)c1OC ?
TDP1 cell CPT: inconclusive; HepG2 viability: -25%; TGFb inhibitor: -3%; DT40 TDP1 no CPT: 15µM*

What do the screens show for `COc1ccc(-c2csc(NC(=S)NC(=O)c3cccs3)n2)cc1OC`?
TDP1 cell CPT: 15µM*; IL-1B inflam inh: -16; HepG2 viability: -11%; TGFb inhibitor: -18%; ASM inhibitor: -9%; DT40 TDP1 no CPT: 12µM*

What do the screens show for `C=CCN(CC=C)c1ncnc2[nH]ncc12`?
TDP1 cell CPT: inconclusive; IL-1B inflam inh: -6; HepG2 viability: 8%; TGFb inhibitor: -6%; ASM inhibitor: 0%; DT40 TDP1 no CPT: inconclusive
